In PubChem BioAssay (NCATS):
Inconclusive results are not listed. Active and inactive are the calls of the source. The call rests on the fitted dose curve; in most records, active means well fitted inhibition curve with a large enough effect; inconclusive means small, poorly fitted or top-dose-only effect; inactive means flat fitted curve, though single readings scatter.

Tests used:
Experiment in all cases: qHTS profiling for inhibitors of Plasmodium falciparum proliferation (AID 504749); further: nearly all actives have a fitted effect of over 60% in size
Settings in all cases: P. falciparum in erythrocytes, SYBR Green DNA, 72 h; series mostly up to 28.7 µM
[1] = tested on: AS120
Procedure, shortened: (§1)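 Three-day growth assay of blood-stage parasites in erythrocytes (0.3% parasitemia, 2.5% hematocrit) at 37 C, 5% CO2, quantified by SYBR Green DNA staining after overnight detergent lysis.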

[2] = tested on: ATS95
Procedure, shortened: as §1

[3] = tested on: C2A
Procedure, shortened: as §1

[4] = tested on: CP185
Procedure, shortened: as §1

[5] = tested on: CP191
Procedure, shortened: as §1

[6] = tested on: CP194
Procedure, shortened: as §1

[7] = tested on: CP217
Procedure, shortened: as §1

[8] = tested on: CP237
Procedure, shortened: as §1

[9] = tested on: CP247
Procedure, shortened: as §1

[10] = tested on: CP252
Procedure, shortened: as §1

[11] = tested on: CP256
Procedure, shortened: as §1

[12] = tested on: CP260
Procedure, shortened: as §1

[13] = tested on: ATS189
Procedure, shortened: as §1

[14] = tested on: CP192
Procedure, shortened: as §1

[15] = tested on: CP201
Procedure, shortened: as §1

[16] = tested on: CP211
Procedure, shortened: as §1

[17] = tested on: CP215
Procedure, shortened: as §1

[18] = tested on: CP238
Procedure, shortened: as §1

[19] = tested on: CP250
Procedure, shortened: as §1

[20] = tested on: CP203
Procedure, shortened: as §1
Potency means the concentration at half of the fitted maximal effect.

## CC(NCCC(c1ccccc1)c1ccccc1)c1ccccc1 (centres undefined)
[1]
  Potency: 11.2 µM (active)
[2]
  Potency: 11.2 µM (active)
[3]
  Potency: 10 µM (active)
[4]
  Potency: 8.91 µM (active)
[5]
  Potency: 10 µM (active)
[6]
  Potency: 15.1 µM (active)
[7]
  Potency: 8.91 µM (active)
[8]
  Potency: 10 µM (active)
[9]
  Potency: 7.94 µM (active)
[10]
  Potency: 10 µM (active)
[11]
  Potency: 12.6 µM (active)
[12]
  Potency: 10 µM (active)

## O=[N+]([O-])c1ccc(O)c2ncccc12
[1]
  Potency: 10 µM (active)
[3]
  Potency: 12.6 µM (active)
[5]
  Potency: 12.6 µM (active)
[9]
  Potency: 11.2 µM (active)
[10]
  Potency: 8.91 µM (active)

## CCCCCCCCCCCCCCCC[N+](C)(C)Cc1ccccc1
[1]
  Potency: 1 µM (active)
[13]
  Potency: 3.55 µM (active)
[2]
  Potency: 3.55 µM (active)
[3]
  Potency: 10 µM (active)
[4]
  Potency: 0.501 µM (active)
[5]
  Potency: 1 µM (active)
[14]
  Potency: 9.53 µM (active)
[6]
  Potency: 12 µM (active)
[15]
  Potency: 12 µM (active)
[16]
  Potency: 10.7 µM (active)
[17]
  Potency: 9.53 µM (active)
[7]
  Potency: 3.16 µM (active)
[8]
  Potency: 3.55 µM (active)
[18]
  Potency: 0.891 µM (active)
[9]
  Potency: 2.24 µM (active)
[19]
  Potency: 2.51 µM (active)
[10]
  Potency: 3.16 µM (active)
[11]
  Potency: 3.98 µM (active)
[12]
  Potency: 2 µM (active)

## O=C(Nc1ccc(Cl)cc1)Nc1ccc(Cl)c(Cl)c1
[1]
  Potency: 2.24 µM (active)
[13]
  Potency: 3.16 µM (active)
[2]
  Potency: 3.16 µM (active)
[3]
  Potency: 3.16 µM (active)
[4]
  Potency: 2.51 µM (active)
[5]
  Potency: 2.82 µM (active)
[14]
  Potency: 9.53 µM (active)
[6]
  Potency: 6.01 µM (active)
[15]
  Potency: 7.57 µM (active)
[20]
  Potency: 4.26 µM (active)
[16]
  Potency: 6.01 µM (active)
[17]
  Potency: 6.75 µM (active)
[7]
  Potency: 2.24 µM (active)
[8]
  Potency: 2 µM (active)
[18]
  Potency: 3.55 µM (active)
[9]
  Potency: 3.98 µM (active)
[19]
  Potency: 3.16 µM (active)
[10]
  Potency: 3.55 µM (active)
[11]
  Potency: 2.24 µM (active)
[12]
  Potency: 2 µM (active)

## CN1CCC(Nc2ncc3ncnc(Nc4ccc(F)c(Cl)c4)c3n2)CC1
[3]
  Potency: 11.2 µM (active)
[7]
  Potency: 11.2 µM (active)
[10]
  Potency: 7.94 µM (active)

## Nc1ncnc2nc[nH]c12
[1]
  Potency: inactive
[13]
  Potency: inactive
[2]
  Potency: inactive
[3]
  Potency: inactive
[4]
  Potency: inactive
[5]
  Potency: inactive
[14]
  Potency: inactive
[6]
  Potency: inactive
[15]
  Potency: inactive
[20]
  Potency: inactive
[16]
  Potency: inactive
[17]
  Potency: inactive
[7]
  Potency: inactive
[8]
  Potency: inactive
[18]
  Potency: inactive
[9]
  Potency: inactive
[19]
  Potency: inactive
[10]
  Potency: inactive
[11]
  Potency: inactive
[12]
  Potency: inactive

## CN1CCCN(C(c2ccccc2)c2ccc(Cl)cc2)CC1 (centres undefined)
[1]
  Potency: 11.2 µM (active)
[13]
  Potency: 10 µM (active)
[2]
  Potency: 11.2 µM (active)
[3]
  Potency: 11.2 µM (active)
[5]
  Potency: 10 µM (active)
[7]
  Potency: 14.1 µM (active)
[8]
  Potency: 11.2 µM (active)
[9]
  Potency: 11.2 µM (active)
[19]
  Potency: 12.6 µM (active)
[11]
  Potency: 10 µM (active)
[12]
  Potency: 10 µM (active)

## Nc1ccc2cc3ccc(N)cc3nc2c1
[8]
  Potency: 12.6 µM (active)
[12]
  Potency: 8.91 µM (active)

## CCCCCCCCCCCCCCCC[n+]1ccccc1
[1]
  Potency: 7.94 µM (active)
[13]
  Potency: 6.31 µM (active)
[2]
  Potency: 7.94 µM (active)
[3]
  Potency: 4.47 µM (active)
[4]
  Potency: 7.94 µM (active)
[5]
  Potency: 4.47 µM (active)
[14]
  Potency: 7.57 µM (active)
[6]
  Potency: 6.75 µM (active)
[15]
  Potency: 7.57 µM (active)
[20]
  Potency: 9.53 µM (active)
[16]
  Potency: 6.75 µM (active)
[17]
  Potency: 13.5 µM (active)
[7]
  Potency: 5.62 µM (active)
[8]
  Potency: 7.94 µM (active)
[18]
  Potency: 7.08 µM (active)
[9]
  Potency: 5.62 µM (active)
[19]
  Potency: 6.31 µM (active)
[10]
  Potency: 6.31 µM (active)
[11]
  Potency: 8.91 µM (active)
[12]
  Potency: 3.98 µM (active)

## O=S(=O)(O)c1ccc2nc(-c3ccccc3)[nH]c2c1
[1]
  Potency: inactive
[13]
  Potency: inactive
[2]
  Potency: inactive
[3]
  Potency: inactive
[4]
  Potency: inactive
[5]
  Potency: inactive
[14]
  Potency: inactive
[6]
  Potency: inactive
[15]
  Potency: inactive
[20]
  Potency: inactive
[16]
  Potency: inactive
[17]
  Potency: inactive
[7]
  Potency: inactive
[8]
  Potency: inactive
[18]
  Potency: inactive
[9]
  Potency: inactive
[19]
  Potency: inactive
[10]
  Potency: inactive
[11]
  Potency: inactive
[12]
  Potency: inactive

## Nc1c2ccccc2nc2ccccc12
[1]
  Potency: 12.6 µM (active)
[13]
  Potency: 7.08 µM (active)
[2]
  Potency: 11.2 µM (active)
[4]
  Potency: 8.91 µM (active)
[5]
  Potency: 11.2 µM (active)
[14]
  Potency: 12 µM (active)
[8]
  Potency: 8.91 µM (active)
[18]
  Potency: 10 µM (active)
[9]
  Potency: 10 µM (active)
[10]
  Potency: 10 µM (active)
[11]
  Potency: 11.2 µM (active)
[12]
  Potency: 7.94 µM (active)

## CCCCCCCCCCCCCC[N+](C)(C)C
[1]
  Potency: 5.62 µM (active)
[13]
  Potency: 5.62 µM (active)
[2]
  Potency: 7.08 µM (active)
[3]
  Potency: 3.98 µM (active)
[4]
  Potency: 5.62 µM (active)
[5]
  Potency: 4.47 µM (active)
[14]
  Potency: 6.01 µM (active)
[6]
  Potency: 6.75 µM (active)
[15]
  Potency: 12 µM (active)
[20]
  Potency: 6.75 µM (active)
[16]
  Potency: 6.01 µM (active)
[17]
  Potency: 8.49 µM (active)
[7]
  Potency: 8.91 µM (active)
[8]
  Potency: 5.01 µM (active)
[18]
  Potency: 3.98 µM (active)
[9]
  Potency: 3.98 µM (active)
[19]
  Potency: 5.62 µM (active)
[10]
  Potency: 7.08 µM (active)
[11]
  Potency: 7.94 µM (active)
[12]
  Potency: 3.98 µM (active)
